Experimental data: PubChem BioAssay (EPA / NIEHS)
Where “and” joins values, the source holds several entries; their conditions need not be identical. Equal values may be shown once. Where a structure was tested more than once in an assay, its records may differ in their call. Calls of active or inactive are those of the source. Rule for the calls: active = hit-call score of the fitted dose curve at least 0.9, where 1 is the maximum; inactive = score below 0.9.

read-out: Cytochrome P450 2C19 (Homo sapiens) (UniProt P33261); assay: LTEA_HepaRG_CYP2C19: Life Technologies and Expression Analysis (LTEA) Assay for CYP2C19 using HepaRG (AID 2283482); conditions: mRNA level, 48 h; actives raise or lower the signal
Method: LTEA_HepaRG is a cell based, multiplexed-readout assay that uses HepaRG, a human liver cell line, with measurements taken at 48 hours after chemical dosing on a 96-well plate.LTEA_HepaRG_CYP2C19 is one of 102 assay component(s) measured in the LTEA HepaRG cell culture assay. It is a marker of NR mediated metabolism.Data from the assay component LTEA_HepaRG_CYP2C19 was analyzed into 1 endpoint. This assay endpoint, LTEA_HepaRG_CYP2C19, was analyzed with bidirectional fitting relative to DMSO as the negative control and baseline of activity. Using a type of inducible reporter, measures of mRNA induction for gain or loss-of-signal activity can be used to understand regulation of transcription factor activity. To generalize the intended target to other relatable targets, this assay endpoint is annotated to the cyp intended target family, where the subfamily is xenobiotic metabolism.
A total of 1060 chemcials from the ToxCast library were tested in eight-point concentration-response experiments. Cell culture and cytotoxicity assays were conducted at Thermo Fisher Scientific's Custom Services facility (Madison, WI). A single lot of human HepaRG cells (Thermo Fisher Scientific, Frederick, MD) was used for the cell culture experiments. 96-well format collagen type I coated plates of human HepaRG cells were prepared using established methods. Briefly, cryopreserved HepaRG cells were thawed, plated at a density of approximately 100,000 cells/well in HepaRG Thaw, Plate, and General Purpose media (HPRG770, Thermo Fisher Scientific), and incubated for 48 hours. 0.5% DMSO was selected as vehicle control to balance the requisite need of DMSO in HepaRG cultures to maintain differentiation (for example, baseline metabolism, proportions of hepatocytes vs. cholangiocytes), while enabling further hepatic receptor pathway activation (for example, PXR and CAR) in response to chemical exposure. 48 hours after plating, the culture medium was replaced with HepaRG Serum-Free Incudtion Media. Cells were exposed to each test chemical in duplicate and maintained in CO2 incubators for another 48 hours. Chemical plates were thawed to room temperature and 200x concentrations of treatment groups were prepared. 8-point conentration-reponse curves were made with the highest exposure at 100 uM, followed by half-log dilutions, all in 0.5% DMSO. Each test plate contained variouse controls, induction positive controls (1mM phenobarbital), cytotoxicity positive controls ([…] aflatoxin B1), vehicle controls (0.5% DMSO), and total lysis controls (0.5% DMSO). Cell morphology images were taken using an Essen IncuCyte FLR automated microscope, with six 96-well plates imaged in about 24 minutes. Images were captured and exported and JPEG files. Spent culture media was transfered to black-well plates for the LDH assay, and remaining media was sorted at -80 C for later use. Cells were treated with RLT buffer and frozen until shipped for gene expression analysis. Total RNA was isolated from the cell suspension in 75 uL of Buffer RLT (Qiagen, Germantown, MD 20874) by Quintiles/Expression Analysis (Durham, NC) using a custom isolation procedure. Total RNA from each plate well was transferred to a preamplification plate. Fluidigm's 96.96 Dynamic ArrayTM (Fluidigm, Amsterdam, the Netherlands) technology was used for gene expression analyses by quantitative reverse transcription polymerase chain reaction (qRT-PCR, performed by Quintiles/Expression Analysis, Durham, NC)89. Standard TaqManTM Assays (Applied Biosystems/ThermoFisher Scientific, Foster City, CA) were used to assess the expression of 93 genes selected based on their selectivity and sensitivity to important hepatic receptors known to be modulated by environmental chemicals; importance in human hepatocyte functionality; and hepatotoxicity. […]

Sequence of Cytochrome P450 2C19 (Homo sapiens) (P33261 whole entry, looked up): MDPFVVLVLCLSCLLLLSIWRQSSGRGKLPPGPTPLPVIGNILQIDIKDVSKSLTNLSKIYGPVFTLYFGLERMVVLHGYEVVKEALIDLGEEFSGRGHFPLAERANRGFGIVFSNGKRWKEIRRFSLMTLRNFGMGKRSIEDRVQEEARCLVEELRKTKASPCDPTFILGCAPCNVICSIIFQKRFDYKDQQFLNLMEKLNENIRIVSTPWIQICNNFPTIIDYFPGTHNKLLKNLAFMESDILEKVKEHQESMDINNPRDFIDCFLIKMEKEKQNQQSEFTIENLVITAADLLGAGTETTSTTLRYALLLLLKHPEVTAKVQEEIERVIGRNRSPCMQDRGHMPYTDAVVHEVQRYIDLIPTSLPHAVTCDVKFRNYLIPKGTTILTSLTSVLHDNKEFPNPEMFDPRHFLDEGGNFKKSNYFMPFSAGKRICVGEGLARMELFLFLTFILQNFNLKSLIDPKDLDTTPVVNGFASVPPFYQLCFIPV

Row | Structure (SMILES) | outcome | AC50
1 | CNC(=O)CSP(=S)(OC)OC | inactive | 
2 | C[C@H]1[C@H](c2ccc(Cl)cc2)SC(=O)N1C(=O)NC1CCCCC1 |  | 89 µM (active)
3 | O=S1OCC2C(CO1)C1(Cl)C(Cl)=C(Cl)C2(Cl)C1(Cl)Cl (stereo not given) |  | 89.2 µM (active)
4 | O=[N+]([O-])c1c(Cl)c(Cl)c(Cl)c(Cl)c1Cl | inactive | 
5 | CCC(C)Nc1c([N+](=O)[O-])cc(C(C)(C)C)cc1[N+](=O)[O-] (stereo not given) |  | 12.9 µM (active)
6 | Oc1cc(Cl)ccc1Oc1ccc(Cl)cc1Cl | inactive | 83.2 µM (active)
7 | CC(C)OC(=O)Nc1cccc(Cl)c1 | inactive | 
8 | CCc1ccc(C(=O)NN(C(=O)c2cc(C)cc(C)c2)C(C)(C)C)cc1 |  | 2.71 µM (active)
9 | CNC(=O)/C=C(\C)OP(=O)(OC)OC | inactive | 
10 | CC1(c2ccc(Oc3ccccc3)cc2)OC(=O)N(Nc2ccccc2)C1=O (stereo not given) |  | 26.3 µM (active)
11 | CCOC1Oc2ccc(OS(C)(=O)=O)cc2C1(C)C (stereo not given) |  | 11.7 µM (active)
12 | Oc1ccc(Cl)cc1Cc1ccccc1 | inactive | 83.7 µM (active) and 50.5 µM (active)
13 | CCN(CC)C(=O)SCc1ccc(Cl)cc1 |  | 17.7 µM (active)
14 | Clc1ccccc1-c1nnc(-c2ccccc2Cl)nn1 |  | 15.3 µM (active)
15 | COc1nn(CSP(=S)(OC)OC)c(=O)s1 |  | 10.6 µM (active)
16 | O=C(O)COc1ccc(Cl)cc1Cl |  | 19.6 µM (active)
17 | CCCN(CCOc1c(Cl)cc(Cl)cc1Cl)C(=O)n1ccnc1 |  | 36.8 µM (active)
18 | Cc1[nH]c(=O)n(C(C)(C)C)c(=O)c1Cl |  | 31.1 µM (active)
19 | ClC1C(Cl)C(Cl)C(Cl)C(Cl)C1Cl (stereo not given) |  | 1.1 µM (active) and 1.12 µM (active)

Row | Structure (SMILES) | outcome | AC50
20 | O=C(O)CCCOc1ccc(Cl)cc1Cl |  | 14 µM (active)
21 | CCCN(CCC)c1c([N+](=O)[O-])cc(C(F)(F)F)cc1[N+](=O)[O-] | inactive | 
22 | O=C1c2ccccc2C(=O)N1SC(Cl)(Cl)Cl | inactive | 
23 | N#CN | inactive | 
24 | COP(=S)(OC)Oc1ccc([N+](=O)[O-])cc1 |  | 50 µM (active)
25 | CCC(C)(C)C(=O)OC1=C(c2ccc(Cl)cc2Cl)C(=O)OC12CCCCC2 | inactive | 
26 | CC(C)N(C(=O)COc1nnc(C(F)(F)F)s1)c1ccc(F)cc1 | inactive | 
27 | CC(C)(C)C(O)/C(=C\c1ccc(Cl)cc1Cl)n1cncn1 (stereo not given) |  | 4.01 µM (active)
28 | CC[C@H](C)[C@H]1O[C@]2(C=C[C@@H]1C)C[C@@H]1C[C@@H](C/C=C(\C)[C@@H](O[C@H]3C[C@H](OC)[C@@H](O[C@H]4C[C@H](OC)[C@@H](O)[C@H](C)O4)[C@H](C)O3)[C@@H](C)/C=C/C=C3\CO[C@@H]4[C@H](O)C(C)=C[C@@H](C(=O)O1)[C@]34O)O2 (tested in a mixture with another compound) |  | 11.6 µM (active)
29 | O=C(O)C(F)(F)C(F)(F)C(F)(F)C(F)(F)C(F)(F)C(F)(F)C(F)(F)F |  | 9.92 µM (active) and 5.55 µM (active)
30 | O=S(=O)(O)C(F)(F)C(F)(F)C(F)(F)C(F)(F)C(F)(F)C(F)(F)C(F)(F)C(F)(F)F | inactive | 89.3 µM (active) and 12.1 µM (active) and 11 µM (active)
31 | CCC(C)(NC(=O)c1cc(Cl)c(C)c(Cl)c1)C(=O)CCl (stereo not given) |  | 85.4 µM (active)
32 | O=C(Nc1ccccc1)Nc1cnns1 |  | 89.1 µM (active)
33 | COP(=O)(OC)OC=C(Cl)Cl | inactive | 
34 | CNC(=O)Oc1ccccc1OC(C)C | inactive | 
35 | OCCOc1ccccc1 | inactive | 
36 | CC1(C)C(C=C(Cl)Cl)C1C(=O)OC(C#N)c1ccc(F)c(Oc2ccccc2)c1 (stereo not given) |  | 20.7 µM (active)
37 | O=C(NC(=O)c1c(F)cccc1F)Nc1ccc(OC(F)(F)C(F)OC(F)(F)F)c(Cl)c1 (stereo not given) | inactive | 
